# From publication PMC5700166
# Biological target: GST-Hu-p50 (Homo sapiens, UniProt P19838 7-356)
# Assay: protein-binding microarray (PBM); PBM: ~300 nM protein, 6 mM HEPES pH 7.8, 80 mM KCl, 0.5 mM EDTA, 0.5 mM EGTA, 6% glycerol, 35 ng/ul poly-dIdC, 1% milk, 1 h, room temperature; Ap Aiptasia and Nv Nematostella (sea anemones) / Co Capsaspora / Aq Amphimedon (sponge) / Dm Drosophila / Hu human; RHD is the Rel homology domain; high values mean tight binding
# Conditions: dsDNA, one strand shown
# Sequence of GST-Hu-p50 (P19838 7-356): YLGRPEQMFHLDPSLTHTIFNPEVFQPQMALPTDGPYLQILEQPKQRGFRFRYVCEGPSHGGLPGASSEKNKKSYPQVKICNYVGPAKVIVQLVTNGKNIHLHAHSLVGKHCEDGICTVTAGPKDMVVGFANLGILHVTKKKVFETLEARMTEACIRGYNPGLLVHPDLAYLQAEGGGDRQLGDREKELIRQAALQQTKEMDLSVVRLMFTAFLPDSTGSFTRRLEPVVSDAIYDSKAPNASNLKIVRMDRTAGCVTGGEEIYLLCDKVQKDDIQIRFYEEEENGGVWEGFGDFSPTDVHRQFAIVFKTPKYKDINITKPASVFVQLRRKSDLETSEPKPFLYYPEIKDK
row,Sequence,binding signal [z-score]
1,CCGATTAACATCAGGAATCACCCTGATGTTAATCGGGTCTTGATTCGCTTGACGCTGCTG,3.31
2,CCGATTAACATCAGGCAACCCCATGATGTTAATCGGGTCTTGATTCGCTTGACGCTGCTG,1.09
3,CCGATTAACATCACCCCATCTCGTGATGTTAATCGGGTCTTGATTCGCTTGACGCTGCTG,1.44
4,CCGATTAACATCAAACTTTTCCCTGATGTTAATCGGGTCTTGATTCGCTTGACGCTGCTG,3.53
5,CCGATTAACATCAGGTAATTACCTGATGTTAATCGGGTCTTGATTCGCTTGACGCTGCTG,3.47
6,CCGATTAACATCACCTATTCCCCTGATGTTAATCGGGTCTTGATTCGCTTGACGCTGCTG,5.12
7,CCGATTAACATCAAATATTTCCCTGATGTTAATCGGGTCTTGATTCGCTTGACGCTGCTG,4.62
8,CCGATTAACATCAAAAATTCCCATGATGTTAATCGGGTCTTGATTCGCTTGACGCTGCTG,5.24
9,CCGATTAACATCAATAATTTTCCTGATGTTAATCGGGTCTTGATTCGCTTGACGCTGCTG,1.12
10,CCGATTAACATCACTTTTTTCCCTGATGTTAATCGGGTCTTGATTCGCTTGACGCTGCTG,3.53
11,CCGATTAACATCAAGGAAAGCCCTGATGTTAATCGGGTCTTGATTCGCTTGACGCTGCTG,1.13
12,CCGATTAACATCAGGAAAAGTCCTGATGTTAATCGGGTCTTGATTCGCTTGACGCTGCTG,1.57
13,CCGATTAACATCAGGATTTTCCCTGATGTTAATCGGGTCTTGATTCGCTTGACGCTGCTG,5
14,CCGATTAACATCAACATTTTCCCTGATGTTAATCGGGTCTTGATTCGCTTGACGCTGCTG,4.21
15,CCGATTAACATCACCAAATTTCCTGATGTTAATCGGGTCTTGATTCGCTTGACGCTGCTG,1.31
16,CCGATTAACATCAGGGAAAAACCTGATGTTAATCGGGTCTTGATTCGCTTGACGCTGCTG,4.95
17,CCGATTAACATCAGGAAGTTACCTGATGTTAATCGGGTCTTGATTCGCTTGACGCTGCTG,1.42
18,CCGATTAACATCAGGGATTCCACTGATGTTAATCGGGTCTTGATTCGCTTGACGCTGCTG,1.75
19,CCGATTAACATCAGGGAAACTACTGATGTTAATCGGGTCTTGATTCGCTTGACGCTGCTG,3.85
20,CCGATTAACATCACGGAAATTTATGATGTTAATCGGGTCTTGATTCGCTTGACGCTGCTG,1.44

row,Sequence,binding signal [z-score]
1,CCGATTAACATCAGGAAACACCATGATGTTAATCGGGTCTTGATTCGCTTGACGCTGCTG,1.95
2,CCGATTAACATCAGGGCAAAAAATGATGTTAATCGGGTCTTGATTCGCTTGACGCTGCTG,1.45
3,CCGATTAACATCACAATAACGGGTGATGTTAATCGGGTCTTGATTCGCTTGACGCTGCTG,1.74
4,CCGATTAACATCAAAAAACTACCTGATGTTAATCGGGTCTTGATTCGCTTGACGCTGCTG,4.32
5,CCGATTAACATCACCGGAATTTCTGATGTTAATCGGGTCTTGATTCGCTTGACGCTGCTG,2.22
6,CCGATTAACATCAAAAAATTCCTTGATGTTAATCGGGTCTTGATTCGCTTGACGCTGCTG,1.55
7,CCGATTAACATCAGGATATACCCTGATGTTAATCGGGTCTTGATTCGCTTGACGCTGCTG,1.53
8,CCGATTAACATCACTCTTTCCCCTGATGTTAATCGGGTCTTGATTCGCTTGACGCTGCTG,4.08
9,CCGATTAACATCAGGAATTGCCCTGATGTTAATCGGGTCTTGATTCGCTTGACGCTGCTG,1.09
10,CCGATTAACATCACGTATTCCCCTGATGTTAATCGGGTCTTGATTCGCTTGACGCTGCTG,5.15
11,CCGATTAACATCACATACCCCCCTGATGTTAATCGGGTCTTGATTCGCTTGACGCTGCTG,3.68
12,CCGATTAACATCAACGGGTCCCTTGATGTTAATCGGGTCTTGATTCGCTTGACGCTGCTG,1.31
13,CCGATTAACATCACCATTATAGGTGATGTTAATCGGGTCTTGATTCGCTTGACGCTGCTG,1.68
14,CCGATTAACATCAATAGTTCCCCTGATGTTAATCGGGTCTTGATTCGCTTGACGCTGCTG,5.26
15,CCGATTAACATCAACCTTTCCCCTGATGTTAATCGGGTCTTGATTCGCTTGACGCTGCTG,4.06
16,CCGATTAACATCAGGCGTTTCCCTGATGTTAATCGGGTCTTGATTCGCTTGACGCTGCTG,1.83
17,CCGATTAACATCATACAAGGGAGTGATGTTAATCGGGTCTTGATTCGCTTGACGCTGCTG,1.09
18,CCGATTAACATCACCGTTCCGATTGATGTTAATCGGGTCTTGATTCGCTTGACGCTGCTG,1.04
19,CCGATTAACATCAATTTCCCGTATGATGTTAATCGGGTCTTGATTCGCTTGACGCTGCTG,2.68
